From PubChem BioAssay (NCI) come the findings set out here.

The panel holds about 83,000 compounds, 20% with a hit somewhere; the sample as a whole holds those more often.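 Single-dose data. Exposure time 48 hours. Values below 10 considered active.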 Values without a mark were called inactive. Activity calls are given as the source filed them.

Test systems include SK-MEL-2 melanoma; EKVX NSCLC; SN12C renal; UO-31 renal; TK-10 renal; ACHN renal; A498 renal; CCRF-CEM leukemia; MOLT-4 leukemia; RPMI-8226 leukemia; OVCAR-8 ovarian; OVCAR-5 ovarian; OVCAR-4 ovarian; SK-OV-3 ovarian; OVCAR-3 ovarian; HS 578T breast; NCI/ADR-RES ovarian; SR leukemia; IGROV1 ovarian.
Test in all cases: NCI-60 one-dose screen, 48 h (100 = growth as untreated, 0 = no growth, -100 = all killed)
Common to all, as to settings: 10 µM unless noted

Regarding `CCOC(=O)C(C)(CSSCC(C)(NC(=O)c1ccc2ccccc2c1)C(=O)OCC)NC(=O)c1ccc2ccccc2c1` (stereo not given), the growth in the assay on SK-MEL-2 melanoma was 107%; in the assay with EKVX NSCLC it was 90.3%; in the assay on SN12C renal, 104%; with UO-31 renal it was 80.6%; in the assay with TK-10 renal, 103%; in the assay with ACHN renal it was 102%. Besides, the growth is 136% in the assay with A498 renal; -42.5% (active) with CCRF-CEM leukemia; 53.1% with MOLT-4 leukemia; 93.4% with RPMI-8226 leukemia; 90.6% in the assay with OVCAR-8 ovarian; 127% in the assay with OVCAR-5 ovarian. In addition, the growth in the assay with OVCAR-4 ovarian was 104%; in the assay on SK-OV-3 ovarian, 107%; with OVCAR-3 ovarian, 110%; with HS 578T breast, 118%; in the assay on NCI/ADR-RES ovarian, 105%.
For `COc1cc(C(=O)N2CCN(C(=O)c3cc(OC)c(OCc4ccccc4)cc3N)CC2)c(N)cc1OCc1ccccc1`, the growth in the assay with SK-MEL-2 melanoma was 102%; in the assay on EKVX NSCLC, 90.8%; with SN12C renal, 111%; in the assay with UO-31 renal, 98.3%; in the assay with TK-10 renal, 131%; with ACHN renal, 159%. The growth with A498 renal is 132%; in the assay on MOLT-4 leukemia it was 101%; with SR leukemia, 81.2%; in the assay on RPMI-8226 leukemia, 179%; in the assay with OVCAR-8 ovarian, 106%; in the assay with OVCAR-5 ovarian it was 103%. Moreover, the growth in the assay on OVCAR-4 ovarian was 103%; in the assay with SK-OV-3 ovarian it was 111%; in the assay with IGROV1 ovarian, 106%; in the assay on HS 578T breast, 109%; in the assay with NCI/ADR-RES ovarian, 98.7%.
Consider `NC(CSC(c1ccccc1)(c1ccccc1)c1ccc(F)cc1)C(=O)O` (stereo not given), for which the growth with SK-MEL-2 melanoma is -30.6% (active); with EKVX NSCLC, 7.52% (active); with SN12C renal, 39%; in the assay on UO-31 renal, 25.3%; in the assay with TK-10 renal, 64.8%; in the assay on ACHN renal, 56.8%. Further, the growth was 58.2% in the assay on A498 renal; 11.1% in the assay on CCRF-CEM leukemia; 9.44% (active) with MOLT-4 leukemia; -25.9% (active) in the assay with RPMI-8226 leukemia; 11.1% in the assay on OVCAR-8 ovarian; 34.9% in the assay on OVCAR-5 ovarian. Also, the growth in the assay on OVCAR-4 ovarian was 48.8%; in the assay on SK-OV-3 ovarian, 34.3%; in the assay with OVCAR-3 ovarian, -39.5% (active); in the assay with HS 578T breast, 16.9%; in the assay on NCI/ADR-RES ovarian, 37.5%.
Turning to `CCC1CN2C(=N1)c1ccccc1-c1cc(Cl)ccc12` (stereo not given), the growth in the assay on SK-MEL-2 melanoma is -14.9% (active); in the assay on EKVX NSCLC, 22.9%; in the assay on SN12C renal, 18.5%; with UO-31 renal it was -43% (active); in the assay on TK-10 renal, 34.7%; with ACHN renal, 2.38% (active). Further, the growth in the assay with A498 renal was 56.9%; with CCRF-CEM leukemia, 13.4%; in the assay on MOLT-4 leukemia it was -24.8% (active); in the assay with RPMI-8226 leukemia, -9.43% (active); in the assay on OVCAR-8 ovarian, -5.17% (active); with OVCAR-5 ovarian, 35.6%. Further, the growth with OVCAR-4 ovarian is 26.6%; with SK-OV-3 ovarian it was 29.6%; in the assay with OVCAR-3 ovarian it was 20.4%; in the assay on HS 578T breast, 89.1%; in the assay with NCI/ADR-RES ovarian, 21.3%.
As to `Cc1cc(NCCN(C(C)C)C(C)C)nc(/N=C(\N)Nc2ccc(Cl)c(C(F)(F)F)c2)n1`, the growth in the assay with SK-MEL-2 melanoma was -89.4% (active); in the assay with EKVX NSCLC, -17.5% (active); with SN12C renal, -45.6% (active); with UO-31 renal, -90.9% (active); in the assay on TK-10 renal, -80.6% (active); in the assay on ACHN renal, -81.1% (active). In addition, the growth in the assay on A498 renal is -88.8% (active); in the assay with CCRF-CEM leukemia, -68% (active); in the assay on MOLT-4 leukemia it was -69.2% (active); in the assay with RPMI-8226 leukemia, -65.7% (active); with OVCAR-8 ovarian, -79.2% (active); with OVCAR-5 ovarian, -55.5% (active). Besides, the growth in the assay on OVCAR-4 ovarian was -68.2% (active); in the assay with SK-OV-3 ovarian it was -82% (active); with OVCAR-3 ovarian, -73.6% (active); in the assay with HS 578T breast, -48.5% (active); with NCI/ADR-RES ovarian, -41.1% (active).
